# The sample as a whole holds a higher share of hits than the screen did.
# KDM5B inhibitor = Primary screen for KDM5B Histone Demethylases FDH-coupled qHTS | KDM5B demethylase, FDH-coupled NADH fluorescence (FDH is formaldehyde dehydrogenase) | Potency, µM (titrated, usually from 57.7 µM), actives largely listed as inhibitors | 2.6% of 220,000 active; active means well fitted inhibition curve with a large enough effect; further: 0% is about no effect; nearly all actives have a fitted effect of over 70% in size
# Target sequence (Q9UGL1 whole entry, looked up): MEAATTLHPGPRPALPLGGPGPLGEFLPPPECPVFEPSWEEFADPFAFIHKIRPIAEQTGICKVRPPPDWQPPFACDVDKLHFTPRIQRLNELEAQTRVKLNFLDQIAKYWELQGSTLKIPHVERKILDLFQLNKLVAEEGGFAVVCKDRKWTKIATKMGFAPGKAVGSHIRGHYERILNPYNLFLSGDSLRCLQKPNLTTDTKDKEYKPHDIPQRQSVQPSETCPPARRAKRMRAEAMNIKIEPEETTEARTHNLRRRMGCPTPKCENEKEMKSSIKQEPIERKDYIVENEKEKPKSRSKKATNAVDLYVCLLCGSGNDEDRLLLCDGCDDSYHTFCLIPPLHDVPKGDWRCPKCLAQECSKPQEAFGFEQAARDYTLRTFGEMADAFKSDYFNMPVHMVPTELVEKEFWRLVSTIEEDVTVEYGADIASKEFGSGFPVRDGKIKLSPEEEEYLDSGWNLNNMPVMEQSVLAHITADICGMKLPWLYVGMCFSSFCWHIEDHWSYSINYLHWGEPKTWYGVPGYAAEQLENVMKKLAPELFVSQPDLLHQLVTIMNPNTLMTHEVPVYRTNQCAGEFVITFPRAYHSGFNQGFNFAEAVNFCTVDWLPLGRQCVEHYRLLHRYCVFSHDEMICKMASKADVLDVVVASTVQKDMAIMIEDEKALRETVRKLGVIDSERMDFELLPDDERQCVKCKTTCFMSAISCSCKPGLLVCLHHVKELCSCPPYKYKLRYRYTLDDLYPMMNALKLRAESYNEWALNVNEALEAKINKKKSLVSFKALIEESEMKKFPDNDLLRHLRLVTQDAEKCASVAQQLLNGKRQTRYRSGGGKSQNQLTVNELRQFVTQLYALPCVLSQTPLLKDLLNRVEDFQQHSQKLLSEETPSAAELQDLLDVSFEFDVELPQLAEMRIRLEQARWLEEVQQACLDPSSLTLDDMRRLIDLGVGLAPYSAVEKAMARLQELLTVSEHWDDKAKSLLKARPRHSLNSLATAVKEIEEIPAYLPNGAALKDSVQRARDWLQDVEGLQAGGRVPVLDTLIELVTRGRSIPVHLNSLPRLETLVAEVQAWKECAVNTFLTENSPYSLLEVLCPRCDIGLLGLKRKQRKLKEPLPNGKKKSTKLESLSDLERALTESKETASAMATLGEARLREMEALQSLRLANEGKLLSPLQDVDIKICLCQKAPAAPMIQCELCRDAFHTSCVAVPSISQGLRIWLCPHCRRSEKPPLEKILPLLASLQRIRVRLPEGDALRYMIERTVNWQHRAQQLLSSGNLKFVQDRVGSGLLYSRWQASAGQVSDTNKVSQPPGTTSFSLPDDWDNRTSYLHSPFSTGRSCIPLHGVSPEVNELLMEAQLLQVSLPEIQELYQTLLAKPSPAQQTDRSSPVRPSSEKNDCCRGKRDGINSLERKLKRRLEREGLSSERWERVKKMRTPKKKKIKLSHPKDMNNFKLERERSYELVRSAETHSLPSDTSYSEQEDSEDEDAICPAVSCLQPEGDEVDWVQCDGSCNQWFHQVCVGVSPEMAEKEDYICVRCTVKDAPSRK
#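 Measured: NADH fluorescence change, 30 min, RT. System: KDM5BΔAP 200 nM final, H3K4me3 peptide, α-KG, Fe(II), ascorbate, NAD⁺ plus FDH, pH 7.5 HEPES. Compounds: titrated, 10 min pre-incubation with enzyme.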
# * = called active by the depositor; i = inactive. Potency means the concentration at half of the fitted maximal effect.
SMILES,KDM5B inhibitor
O=C(O)c1cc2ccc3cccnc3c2[nH]1,i
O=C(NC1CC1)C(Sc1cccc(C(F)(F)F)c1)c1ccccc1 (stereo not given),i
C[C@@H]1C(=O)O[C@H]2[C@H]1CC[C@@]1(C)Cc3sc(NC(=O)CS(=O)(=O)c4ccccc4)nc3[C@@H](C)[C@H]21,i
COCCN1CCCC2(CCN(c3nc(C)nc4sccc34)C2)C1=O (stereo not given),i
Cc1ccc2c(COC(=O)c3n[nH]c4ccccc34)cc(=O)oc2c1C,i
O=C(Nc1cccnc1)c1nc2c(o1)CCN(Cc1cccs1)CC2,i
COc1ccc(C(=O)NCCc2nnc3ccc(SCC(=O)N4CCCCC4)nn23)cc1,i
COc1cccc(NC(=O)C2CCN(c3ccc4nnc(C(C)C)n4n3)CC2)c1,i
CC(=O)Nc1cccc(-c2cnc3n[nH]c(-c4ccccc4C)c3n2)c1,40µM*
O=C1COc2ccc(Nc3ccccc3)nc2CN1CCOc1ccccc1,40µM*
COc1ccc(NC(=O)C2CCN(c3cnccn3)CC2)cc1Cl,i
N#C/C(=C/c1ccccc1[N+](=O)[O-])c1ccc(C(F)(F)F)cn1,i
Cc1cccc(NC(=O)/C(C#N)=C/c2cc(C(C)(C)C)c(O)c(C(C)(C)C)c2)c1C,i
CC(/C=N/NC(=O)C1CCCCC1)c1ccccc1 (stereo not given),i
CC(C)C1=NOC2(CCN(C(=O)c3ccc4c(c3)OCO4)CC2)C1,i
COc1ccccc1C(=O)N1CC(Oc2ccc(-c3nc(-c4ccccc4)no3)cc2)C1,i
CCc1ccc2c(C)nc(Nc3nc(C)c(CCC(C)C)c(=O)[nH]3)nc2c1,i
CCN(c1ccccc1)S(=O)(=O)c1cc(C(=O)O)cc2c1CCC2,i
COC(=O)CNC(=O)NCCc1noc(C2CC2)n1,i
CCCc1noc(-c2ccn3c(CNC(=O)c4ccccc4Cl)nnc3c2)n1,i
NS(=O)(=O)c1ccc(O)cc1,i
C=CCSc1nnc(NC(=O)c2cc(=O)c3ccccc3o2)s1,i
O=C(Cn1ccn2nc(-c3ccc(F)cc3)c(CO)c2c1=O)Nc1cc(F)ccc1Cl,i
CCC(C)(C(=O)NC1CCCCC1)N(C(=O)CNC(=O)c1ccccc1)c1ccc(C)cc1 (stereo not given),i
CNC(=O)c1ccc(C(=O)O)cn1,i
SMILES,KDM5B inhibitor
Cc1ncc(-c2ccc(C)c(S(=O)(=O)Nc3cccc(Cl)c3)c2)o1,i
COc1cccc(N2C(=O)NC(=NC3CCCCC3)C23CCCN([S+](=O)([O-])c2cccc(C(F)(F)F)c2)C3)c1 (stereo not given),i
Cc1noc(C)c1-c1cc(-c2ccc(CO)cc2)cn2cncc12,35µM*
O=C(c1ccc(Br)o1)N1c2ccccc2CC1c1nnc(C2CCOCC2)o1 (stereo not given),i
Cn1ncc(N2CCC(NC(=O)Cc3ccc(F)cc3)CC2)cc1=O,i
O=c1c2ccccc2nc2sc(COc3ccc(Br)cc3)nn12,i
Cn1c(Cn2cccn2)nnc1C1CC(Nc2ncnc3ccsc23)C1 (stereo not given),i
O=C([C@@H]1C[C@H](Oc2ccccc2)CN1C(=O)c1cc2ccccc2[nH]1)N1CCCC1,25µM*
CC(C)c1ccc(C(=O)N2C[C@@H](CO)[C@H](N(C)C)C2)cc1,i
O=C(CCc1nnc2ccc(NCc3ccco3)nn12)Nc1cccnc1,i
O=C(O)CCn1ncc2cc(OCC3CCN(C(=O)C4CC4)CC3)ccc21,i
C[C@]1(O)CCN(Cc2ccc(-c3ccccc3C#N)o2)C[C@@H]1O,25µM*
CC1=C[C@@H](CN2CCC(CO)CC2)[C@H](C(C)C)C[C@H]1Cc1nnc(-c2ccncc2)o1,i
Cc1ccncc1-c1c(C)nn2c1N(Cc1cccc(OC(F)(F)F)c1)CCC2,35µM*
O=C(OCCOc1ccc(Br)cc1)c1cccc([N+](=O)[O-])c1,i
O=C(Nc1ccccc1)N1Cc2[nH]cnc2C[C@H]1c1nc(-c2ccc3ccccc3c2)no1,i
COc1cc(OC)cc(C(=O)N2CCCC(n3cc(-c4nc(-c5ccccc5)no4)nn3)C2)c1 (stereo not given),i
CCOc1cc(C2C(C#N)=C(N)Oc3cc(O)ccc32)ccc1OCc1ccccc1 (stereo not given),i
COc1cccc(-c2cc3c(=O)n(CCNC(=O)COc4ccc(F)cc4)ccn3n2)c1,i
O=S(=O)(c1ccc2c(c1)CCN2)N1CCCCC1,i
Cc1cn2nc(-c3nc(C4CCCN(C(=O)c5ccccc5F)C4)no3)cc2c(=O)[nH]1 (stereo not given),28µM*
O=C(c1ccc(CS(=O)c2ccc(Cl)cc2)o1)N1CCN(c2ccccc2)CC1 (stereo not given),i
O=C(O)c1ccc2c(c1)n(Cc1cccc(F)c1)c(=O)c1ccnn12,28µM*
Cc1cccc2cc(C(=O)N3CC[C@H](CO)[C@H](O)C3)oc12,i
COC(=O)c1ccc(CN(C)S(=O)(=O)c2ccc3c(c2)OCCCO3)cc1,i
SMILES,KDM5B inhibitor
CNc1nc2c(s1)C(c1ccccc1F)CC(=O)N2 (stereo not given),35µM*
CCc1noc(-c2ccn3c(CNC(=O)CCc4cccc(OC)c4)nnc3c2)n1,28µM*
Cc1noc2c(NC(C)C)cc(-c3ccsc3)nc12,i
CC(C)c1noc(CN(C)C(=O)c2cc(-c3cnn(C)c3)nc3ccccc23)n1,28µM*
O=C(NC1CCCCCCCCCCC1)c1ccncc1,i
COCCNC(=O)c1ccc2c(c1)OCCN(c1ccccc1)C2,i
O=C(NCCc1ccc(Cl)cc1)c1nc(-c2cccc(C(F)(F)F)c2)c2cnccn12,32µM*
O=CN1CCN(C(C(=O)O)c2c[nH]c3cc(Br)ccc23)CC1 (stereo not given),i
CCN1CCCN(S(=O)(=O)c2cnn(CC)c2)CC12CCOCC2,i
CN1C(=O)COC[C@@H]1[C@H](O)c1ccc(NC(=O)c2ccccc2)cc1,i
CC(=O)Nc1cccc(C(C)NC(=O)Nc2cc(Cl)cc(Cl)c2)c1 (stereo not given),i
N#C/C(=C\c1c[nH]c2ccccc12)C(=O)NC1CCCCC1,i
Cc1ccc(OCC(=O)N2CCCN(S(C)(=O)=O)c3ccccc32)cc1,i
O=C(/C=C/N(C1CCCCC1)C1CCCCC1)C(F)(F)F,i
N#CCCN(C(=O)Cn1nc(Cc2ccncc2)c2ccccc2c1=O)c1ccccc1,i
O=S(=O)(c1cccs1)N1CCCC2(C1)Nc1cccnc1NC2=NC1CCCC1 (stereo not given),11µM*
Cc1nc(CN2Cc3nc(-c4cnn(Cc5ccccc5)c4)ccc3OCC2=O)cs1,i
COC(=O)[C@@H]1Cc2nc[nH]c2CN1Cc1ccc([N+](=O)[O-])cc1,28µM*
COc1ccc(OCCOC(=O)Cc2coc3cc4c(cc23)CCC4)cc1,i
O=C(Nc1ccccc1)c1nc2c(o1)CCN(CC1CC1)CC2,i
COC1CN(C2CCN(C(=O)CCc3c[nH]c4ccccc34)CC2)C12CCOCC2 (stereo not given),i
CCN(C(=O)CSc1nc(CN2CCOCC2)nc2ccccc12)C1CCS(=O)(=O)C1 (stereo not given),i
CNC(=O)N1CCC(C2CCN(Cc3cccc(OC)c3OC)C2)CC1 (stereo not given),i
CCOC(=O)c1cccnc1N1C[C@H]2OC(=O)N(Cc3ccccn3)[C@H]2C1,28µM*
O=C(Cc1ccsc1)N1CC(c2noc(COc3ccccc3)n2)C1,i
c1cn2c(NC3CCCCC3)c(-c3ccc(N4CCOCC4)cc3)nc2cn1,i
